In PubChem BioAssay (NCI) one finds growth data, which are given here for 12 compounds.

About 83,000 compounds went through this panel and 20% of them were active in at least one assay; those are over-represented in the sample as a whole.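 Cells were grown in 96-well plates and exposed to the test compound at a single concentration for 48 hours; results are reported as percent growth, with values below 10 considered active.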 Unmarked numbers belong to inactive results. Active and inactive are the calls of the source.

Test systems include NCI-H23 lung; NCI-H226 lung; NCI-H322M lung; HOP-62 NSCLC; NCI-H460 lung; HOP-92 NSCLC; NCI-H522 lung; A549/ATCC NSCLC; 786-0 renal; COLO 205 colon.
Test in all cases: NCI-60 one-dose screen, 48 h (100 = growth as untreated, 0 = no growth, -100 = all killed)
Common to all, as to settings: 10 µM unless noted

With `O=C(CN1C(=O)S/C(=C\C(Cl)=C\c2ccccc2)C1=O)NCCCn1ccnc1`, the growth in the assay with NCI-H23 lung was 24%; in the assay with NCI-H226 lung, 41.9%; with NCI-H322M lung it was 90.8%; in the assay on HOP-62 NSCLC, 84.9%; in the assay with NCI-H460 lung it was 68.5%; with HOP-92 NSCLC it was 52.5%. Moreover, the growth in the assay on NCI-H522 lung was -3.5% (active); with A549/ATCC NSCLC it was 85.2%; with 786-0 renal, 9.43% (active); with COLO 205 colon, 4.93% (active).
For `COc1ccc(Nc2ncnc3ccc(-c4cncc(NS(C)(=O)=O)c4)cc23)cc1Cl`, the growth is 35.4% with NCI-H23 lung; 56% in the assay with NCI-H226 lung; 54.6% in the assay on NCI-H322M lung; 39.2% in the assay with HOP-62 NSCLC; 75.9% in the assay on NCI-H460 lung; -7.88% (active) in the assay on HOP-92 NSCLC. For the same compound, the growth was 9.61% (active) with NCI-H522 lung, 64.5% in the assay on A549/ATCC NSCLC, 58.3% with 786-0 renal and 30.2% with COLO 205 colon.
`Nc1nc(CSc2n[nH]c(N)n2)nc(Nc2ccccc2)n1`: the growth in the assay on NCI-H23 lung is 102%; in the assay on NCI-H226 lung, 101%; with NCI-H322M lung, 97.8%; in the assay with HOP-62 NSCLC it was 106%; with NCI-H460 lung, 103%; with HOP-92 NSCLC, 95.4%. The growth in the assay with NCI-H522 lung was 93.4%; in the assay on A549/ATCC NSCLC, 102%; with 786-0 renal, 96%; in the assay on COLO 205 colon, 109%.
In the case of `Nc1n[nH]c2cccc(C#Cc3cccc(NC(=O)c4ccc(N5CCOCC5)c(C(F)(F)F)c4)c3)c12`, the growth is 13.5% with NCI-H23 lung; -0.121% (active) in the assay on NCI-H226 lung; 10.4% in the assay on NCI-H322M lung; 16.8% in the assay with HOP-62 NSCLC; 18.7% in the assay on NCI-H460 lung; -47.1% (active) with HOP-92 NSCLC. The growth in the assay on NCI-H522 lung was 9.42% (active); with A549/ATCC NSCLC it was 13%; with 786-0 renal, -39.4% (active); with COLO 205 colon it was -18.2% (active).
For `C/C(=C(\c1ccc(OCCN2CCOCC2)cc1)c1ccc(OC(=O)C2CCCCC2)cc1)c1ccc(Cl)cc1`, the growth with NCI-H23 lung is 88.9%; in the assay with NCI-H226 lung, 103%; with NCI-H322M lung, 91.9%; in the assay with HOP-62 NSCLC it was 99.4%; with NCI-H460 lung, 97.5%; in the assay on HOP-92 NSCLC it was 71%. For the same compound, the growth with NCI-H522 lung was 62.8%; with A549/ATCC NSCLC it was 92.9%; in the assay with 786-0 renal, 80.6%; in the assay with COLO 205 colon it was 103%.
In the case of `COCCn1cc(-c2nc(-c3cn(CCOC)c4ncccc34)cs2)c2ccccc21`, the growth with NCI-H23 lung was 56.2%; in the assay with NCI-H226 lung, 87.3%; in the assay with NCI-H322M lung, 59.2%; in the assay on HOP-62 NSCLC, 67.8%; with NCI-H460 lung it was 56.6%; with HOP-92 NSCLC, 66.4%. The growth in the assay with NCI-H522 lung is 53.4%; in the assay on A549/ATCC NSCLC it was 70.8%; with 786-0 renal, 82.9%; in the assay on COLO 205 colon it was 18.8%.
Turning to `Nc1ccc(-c2nc3ccc4[nH]ncc4c3c3c2CCCC3)cc1F`, the growth is 19.7% in the assay with NCI-H23 lung; 42.2% in the assay with NCI-H226 lung; 41.3% with NCI-H322M lung; 23.1% in the assay with HOP-62 NSCLC; 24.8% in the assay with NCI-H460 lung; 55.4% with HOP-92 NSCLC. Also, the growth in the assay on NCI-H522 lung was 22.5%; in the assay with A549/ATCC NSCLC, 11.7%; with 786-0 renal, 37%; in the assay on COLO 205 colon, 12.4%.
Consider `O=c1c(/C=C/c2ccco2)nnc2sc(Nc3ccc(Cl)cc3)nn12`, for which the growth with NCI-H23 lung is 96.2%; in the assay with NCI-H226 lung, 85.4%; with NCI-H322M lung it was 83.8%; in the assay on HOP-62 NSCLC, 89%; in the assay with NCI-H460 lung, 101%; in the assay with HOP-92 NSCLC, 89.2%. Further, the growth in the assay on NCI-H522 lung was 90.8%; in the assay on A549/ATCC NSCLC, 101%; with 786-0 renal, 103%; in the assay with COLO 205 colon, 114%.
In the case of `O=[N+]([O-])c1ccc2[nH]c3nccc(NCc4cccc(Cl)c4)c3c2c1`, the growth is 82.3% with NCI-H23 lung; 83.9% in the assay with NCI-H226 lung; 77.8% in the assay on NCI-H322M lung; 10.8% with HOP-62 NSCLC; 26.8% in the assay on NCI-H460 lung; 92.5% with HOP-92 NSCLC. The growth in the assay with NCI-H522 lung was 50.3%; in the assay with A549/ATCC NSCLC, 58.8%; with 786-0 renal, 76.4%; in the assay on COLO 205 colon it was 68.1%.
`CN1CCN(c2ccc(/C=C/C(=O)c3ccc(O)cc3)cc2)CC1`: the growth was 93.9% with NCI-H23 lung; 97% with NCI-H226 lung; 101% in the assay with NCI-H322M lung; 97.7% in the assay with HOP-62 NSCLC; 101% in the assay with NCI-H460 lung; 74.8% in the assay on HOP-92 NSCLC. Further, the growth with NCI-H522 lung is 88%; in the assay on A549/ATCC NSCLC, 97.7%; in the assay on 786-0 renal, 98.8%; in the assay on COLO 205 colon it was 113%.
Consider `O=C(CCCOc1ccc(Br)cc1)Nc1ncc(Cc2ccc(F)cc2)s1`, for which the growth with NCI-H23 lung was 86.5%; in the assay with NCI-H226 lung, 88.8%; in the assay on NCI-H322M lung, 78.5%; in the assay with HOP-62 NSCLC, 75.3%; in the assay with NCI-H460 lung it was 90.4%; in the assay with HOP-92 NSCLC, 58%. In addition, the growth was 75.1% with NCI-H522 lung, 84.8% in the assay on A549/ATCC NSCLC, 86.3% in the assay with 786-0 renal and 63.3% in the assay with COLO 205 colon.
`CC[C@H](C)[C@H](NC(=O)[C@@H](N)CCC(N)=O)C(=O)N[C@@H](Cc1ccc(O)cc1)C(=O)N[C@@H](CCCCN)C(=O)N[C@@H](CCCCN)C(=O)N[C@@H](Cc1ccc(O)cc1)C(=O)N[C@@H](CCCNC(=N)N)C(=O)N[C@H](C(=O)N[C@@H](Cc1c[nH]c2ccccc12)C(=O)N[C@@H](Cc1ccc(O)cc1)C(=O)N[C@@H](CCCNC(=N)N)C(=O)N[C@@H](CCCCN)C(=O)N[C@@H](C)C(=O)N[C@@H](Cc1c[nH]c2ccccc12)C(=O)N[C@@H](CCCCN)C(=O)N[C@H](C(=O)N[C@@H](CC(C)C)C(=O)NCC(=O)N[C@@H](CCCCN)C(=O)N[C@H](C(N)=O)C(C)C)C(C)C)[C@@H](C)O`: the growth with NCI-H23 lung is -15.1% (active); with NCI-H226 lung, 53.4%; in the assay with NCI-H322M lung it was 23%; in the assay on HOP-62 NSCLC, 13.3%; in the assay on NCI-H460 lung, -4.21% (active); in the assay with HOP-92 NSCLC it was -21.2% (active). The growth is 59.4% in the assay on NCI-H522 lung, 38.7% in the assay on A549/ATCC NSCLC, -57.9% (active) in the assay on 786-0 renal and 0.119% (active) in the assay on COLO 205 colon.
